The record followed here is PubChem BioAssay.

Experiment [1] deals with 6-phosphogluconate dehydrogenase, decarboxylating (Homo sapiens) (UniProt P52209). Briefly: 6PGD enzyme inhibitors, primary screen, biochemical, human, recombinant enzyme, NADPH absorbance (AID 1159550;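 active = at least 20% inhibition of 6-phosphogluconate dehydrogenase activity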). As to conditions: recombinant 6PGD, NADPH absorbance 341 nm; at 10 µM; stronger effect = higher value.
The nature of experiment [2]: differential killing of epithelial or mesenchymal cells, primary screen, imaging, PC-3E GFP, TEM4-18 mCherry, co-culture (AID 1345086;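 active = compounds killing one labelled cell type while sparing the other, by normalised counts and ratio limits, not self-fluorescent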;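 as to all read-outs here: cells exposed to compound for 72 h before imaging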;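 as to red/green cell ratio (normalised): normalised mesenchymal count divided by normalised epithelial count so high means epithelial killing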). To be noted: imaging cell counts, at 1 µM; for red/green cell ratio (normalised): actives lie on both sides, counts scaled to control wells, 1 = unselective.
A short description of experiment [3]: polyglutamine-triggered caspase-3 activation inhibitors, cell-based (AID 1583). To be noted: polyglutamine-induced caspase-3 activation, cell assay; stronger effect = higher value;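 tested at 10 µM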.
The nature of experiment [4]: suppressors of polyQ aggregation in yeast, 75Q-TubU reporter (AID 1593). To be noted: Yeast 75Q polyglutamine aggregation reporter.
Experiment [5] is described as follows: rescue of polyQ-huntingtin neuronal dysfunction in worms, whole organism, C. elegans mechanosensory neurons, N-terminal huntingtin (AID 1599). To be noted: touch response, stronger effect = higher value.
Experiment [6] can be described thus: inhibitors of mitochondrial cytochrome c release, biochemical, purified mitochondria (AID 1603).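 Also: mouse liver mitochondria challenged with calcium chloride; signal normalized to the plate average as 100%.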 To be noted: stronger effect = lower value.
Experiment [7] is described as follows: inhibitors of polyQ protein aggregation (AID 1604). As to conditions: polyglutamine-induced protein aggregation inhibition assay; stronger effect = higher value; tested at 2.5 µM.
Experiment [8] can be described thus: enhancers of glutamate uptake in motor neurons, MN-1 cell line (AID 1612).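 Also: tested at 1 µM final; 0% = mean of DMSO vehicle wells on each plate; positive means more glutamate uptake than control and negative means less.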 To be noted: MN-1 motor neuron cells, stronger effect = higher value.
A short description of experiment [9]: suppressors of polyglutamine aggregation in yeast, 75Q-TubH (AID 1616). As to conditions: S. cerevisiae 75Q-TubH polyglutamine aggregation suppression; stronger effect = higher value.
A short description of experiment [10]: hESC survival regulators, cell-based (AID 493140; call rule not given here;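 also: cells exposed to compounds for four days before counting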). As to conditions: human embryonic stem cell survival screen; stronger effect = higher value.
Experiment [11] is described as follows: SU-DIPG-VI glioma cell viability, MIPE4.0 library, CellTiter-Glo luminescence, qHTS (AID 1347066; cut-off not given, nearly all actives have AC50 up to about 30 µM;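 also: cells exposed to compound for 48 hours before readout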). As to conditions: CellTiter-Glo ATP luminescence. A general note: ATP-based viability assays read luminescence as a measure of living cells.
The nature of experiment [12]: survival rescue of mitochondrial mutant cells in low glucose, primary screen, MELAS cybrids, Rieske KO mouse fibroblasts, CellTiter-Glo (AID 1508586;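 active = mean z-score across replicates of 1.96 or higher in either the MELAS or the Rieske mutant cell line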;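 also: z relative to plate mean and SD of compound and empty wells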).
Experiment [13] can be described thus: ovarian cancer cell viability with rucaparib, profiling panel, oncology-focused library, rucaparib conditional (AID 1508598). As to conditions: patient-derived ovarian cancer cells, CellTiter-Glo viability, 144 h, stronger effect = lower value.
Experiment [14] deals with NAD(+) hydrolase SARM1 (Homo sapiens) (UniProt Q6SZW1). In words: SARM1 TIR NADase inhibitors, cell lysate, NAD-Glo luminescence (AID 1508614;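 active = compound whose remaining NAD level is above about 45 nM, limit read from the data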;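 also: higher remaining NAD means stronger inhibition of SARM1 NADase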). As to conditions: SAM-TIR HEK293T lysate NADase, at 1 µM, stronger effect = higher value.
Sequence of NAD(+) hydrolase SARM1 (Homo sapiens) (Q6SZW1 whole entry, looked up, the tested form may be a part): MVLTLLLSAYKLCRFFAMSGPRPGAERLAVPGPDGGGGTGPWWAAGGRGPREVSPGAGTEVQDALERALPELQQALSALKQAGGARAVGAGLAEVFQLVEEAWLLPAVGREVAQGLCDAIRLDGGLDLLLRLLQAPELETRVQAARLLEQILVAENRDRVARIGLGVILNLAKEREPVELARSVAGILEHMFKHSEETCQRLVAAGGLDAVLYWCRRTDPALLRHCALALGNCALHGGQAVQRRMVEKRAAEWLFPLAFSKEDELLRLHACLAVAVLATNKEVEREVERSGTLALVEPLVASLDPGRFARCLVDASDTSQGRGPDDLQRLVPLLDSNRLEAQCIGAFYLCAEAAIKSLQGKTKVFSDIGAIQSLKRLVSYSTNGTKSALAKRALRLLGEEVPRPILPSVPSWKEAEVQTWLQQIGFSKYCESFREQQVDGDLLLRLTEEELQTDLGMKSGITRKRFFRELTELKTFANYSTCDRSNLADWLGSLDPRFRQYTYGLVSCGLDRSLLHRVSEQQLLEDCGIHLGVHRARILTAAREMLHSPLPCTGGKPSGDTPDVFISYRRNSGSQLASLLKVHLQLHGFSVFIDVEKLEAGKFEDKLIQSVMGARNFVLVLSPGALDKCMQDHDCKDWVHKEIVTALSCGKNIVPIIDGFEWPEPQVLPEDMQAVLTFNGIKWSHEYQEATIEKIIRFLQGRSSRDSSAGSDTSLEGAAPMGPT
The target of experiment [15] is Mitogen-activated protein kinase 7 (Homo sapiens) (UniProt Q13164). Briefly: ERK5 transactivation activators in reporter cells, primary screen, cell-based, HTS (AID 1508626;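 active = luciferase signal above three times the same-plate solvent-only control wells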;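 also: luciferase driven by Gal4-ERK5 fusion binding five Gal4 sites before minimal TATA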). To be noted: HeLa Gal4-ERK5 transactivation, 18 h, at 5 µM, stronger effect = higher value.
Sequence of Mitogen-activated protein kinase 7 (Homo sapiens) (Q13164 whole entry, looked up, the tested form may be a part): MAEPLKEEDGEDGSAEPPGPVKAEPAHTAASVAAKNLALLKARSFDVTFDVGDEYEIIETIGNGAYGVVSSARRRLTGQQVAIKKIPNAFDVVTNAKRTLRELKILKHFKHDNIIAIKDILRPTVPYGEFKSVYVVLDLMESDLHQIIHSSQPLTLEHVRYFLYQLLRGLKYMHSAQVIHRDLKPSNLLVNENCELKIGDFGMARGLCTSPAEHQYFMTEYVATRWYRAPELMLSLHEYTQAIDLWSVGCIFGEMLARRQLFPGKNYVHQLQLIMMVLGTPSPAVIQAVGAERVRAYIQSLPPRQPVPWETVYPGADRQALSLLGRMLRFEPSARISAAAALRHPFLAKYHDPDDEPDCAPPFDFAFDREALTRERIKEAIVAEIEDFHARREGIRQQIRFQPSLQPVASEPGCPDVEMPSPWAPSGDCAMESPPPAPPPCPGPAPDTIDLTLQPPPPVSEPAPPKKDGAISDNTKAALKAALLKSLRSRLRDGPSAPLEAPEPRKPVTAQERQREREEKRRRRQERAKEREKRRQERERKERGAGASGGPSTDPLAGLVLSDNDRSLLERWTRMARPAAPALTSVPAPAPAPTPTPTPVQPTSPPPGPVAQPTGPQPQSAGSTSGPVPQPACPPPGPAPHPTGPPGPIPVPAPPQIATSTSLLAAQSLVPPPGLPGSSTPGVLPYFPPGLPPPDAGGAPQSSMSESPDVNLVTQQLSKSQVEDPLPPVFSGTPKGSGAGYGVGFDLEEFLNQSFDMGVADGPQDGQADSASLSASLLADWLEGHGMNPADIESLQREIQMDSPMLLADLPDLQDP
The nature of experiment [16]: liver-stage malaria parasite growth inhibition, primary screen, cell-based, HepG2, luciferase luminescence, HepG2 viability (AID 624349; in the data active = parasite load remaining mostly below about 12%, no sharp cut-off; inactive = mostly above about 10%;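 also: 100% = mean of DMSO negative control wells on the same plate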). To be noted: P. berghei liver stage in HepG2, luciferase luminescence, concentration not given here; parasite load remaining: stronger effect = lower value; viability: measured here: HepG2 viability without parasites.
A short description of experiment [17]: viability rescue of complex I mutant cybrids, primary screen, cell-based, galactose medium, ATP luminescence (AID 1645843;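 active = z-score of at least 1.8 in each of two replicates, scored against plate mean and spread of sample wells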;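 also: positive z means more ATP and so rescue of galactose-driven cybrid death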). As to conditions: complex I mutant cybrid cells, 72 h, stronger effect = higher value.
A short description of experiment [18]: sensitizers of A549 cells to miR-34 induction, primary screen, imaging, A549 dox-inducible miR-34, nuclei and caspase counts (AID 1347080;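 active = compounds whose cell count with miR-34 switched on is under 0.7 times the count with it off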). To be noted: A549 miR-34 inducible, Hoechst nuclei count, 48 h.
[19] abbreviates: measured here: epithelial PC-3E GFP cell survival.
[20] abbreviates: measured here: mesenchymal TEM4-18 mCherry cell survival.
The mark [21] stands for this setting: MELAS cybrid survival, CellTiter-Glo 48 h, stronger effect = higher value.
Setting [22] is: Rieske KO mouse fibroblast survival, CellTiter-Glo 72 h.

Each structure is given as a SMILES string. Values joined by “and” are separate entries in the source; they are usually repeats but may differ in a detail not shown here. Equal entries are not always repeated. Results filed as inconclusive are left out. For some of these results: Results with a measured potency or affinity are listed apart. Active and inactive are the calls of the source.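 The calls were made as follows, unless noted: active = normalized viability below 100% at a tested concentration; inactive = the rest.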

Sequence of 6-phosphogluconate dehydrogenase, decarboxylating (Homo sapiens) (P52209 whole entry, looked up): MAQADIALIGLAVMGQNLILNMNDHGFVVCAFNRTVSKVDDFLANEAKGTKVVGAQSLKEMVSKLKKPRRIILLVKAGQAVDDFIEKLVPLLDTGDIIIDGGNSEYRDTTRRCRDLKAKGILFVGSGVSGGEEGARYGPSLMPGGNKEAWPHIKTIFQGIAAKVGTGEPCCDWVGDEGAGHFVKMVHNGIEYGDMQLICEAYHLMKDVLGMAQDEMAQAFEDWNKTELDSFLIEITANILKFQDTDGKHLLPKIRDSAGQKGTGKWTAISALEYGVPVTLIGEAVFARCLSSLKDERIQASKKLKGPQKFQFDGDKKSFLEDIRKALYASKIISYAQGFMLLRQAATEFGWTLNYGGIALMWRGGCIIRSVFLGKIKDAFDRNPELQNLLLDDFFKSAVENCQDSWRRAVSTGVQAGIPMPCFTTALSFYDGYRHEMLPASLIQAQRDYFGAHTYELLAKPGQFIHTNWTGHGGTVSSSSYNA

By inhibition is commonly meant the relative decrease from the control value, in per cent. With `O=C(O)c1cc(=O)c(O)c2c(O)c(O)ccc2c1`, in experiment [1], the inhibition is 31% (active). For the same molecule, the red/green cell ratio (normalised) in experiment [2] was 0.86 (inactive). Besides, the normalised cell number in experiment [2] (setting [19]) came to 1.29; in experiment [2] (setting [20]), 1.11.

In general, AC50 refers to the midpoint of the concentration-response curve, whichever way the signal moves. For orientation: viability means a read-out of living cells in per cent, often relative to untreated cells. Consider `CC/C(=C(\c1ccccc1)c1ccc(OCCN(C)C)cc1)c1ccccc1`, for which the inhibition was 22.9% in [3] and 1.2% (inactive) in [1]. In [4], this molecule yielded a score of -1.76. The molecule also registered a rescue above control in experiment [5] of 2.54. The cytochrome c release ratio in experiment [6] worked out at 2.67. The molecule further had an inhibition of aggregation in experiment [7] of 58.9%. In addition, the glutamate uptake change in experiment [8] was -4.23%. Moreover, the aggregation suppression score in experiment [9] was -0.635. In addition, in experiment [10], the survival is 6.5 (inactive). The red/green cell ratio (normalised) in experiment [2] is 1.09 (inactive). The normalised cell number in [2] (setting [19]) came to 0.93; in [2] (setting [20]) it was 1.01. The AC50 in [11] is 23.5 µM (active). The z-score in experiment [12] (setting [21]) is -0.656 (inactive) and -1.22 (inactive); in experiment [12] (setting [22]), 0.287 and -0.548. Also, the viability is 93.5% (active) in experiment [13] (at 0.000305 µM, OCI-C5x cells, with rucaparib 10 µM, 100% = cells with rucaparib alone); 95.2% (active) in experiment [13] (at 0.000305 µM, OCI-C5x cells, without rucaparib); 89.3% (active) in [13] (at 0.000305 µM, OCI-P5x cells, with rucaparib 20 µM, 100% = cells with rucaparib alone); 83.7% (active) in [13] (at 0.000305 µM, OCI-P5x cells, without rucaparib); 109% (inactive) in experiment [13] (at 0.00122 µM, OCI-C5x cells, with rucaparib 10 µM, 100% = cells with rucaparib alone); 97.1% (active) in [13] (at 0.00122 µM, OCI-C5x cells, without rucaparib). In addition, the viability in experiment [13] (at 0.00122 µM, OCI-P5x cells, with rucaparib 20 µM, 100% = cells with rucaparib alone) is 92.3% (active); in [13] (at 0.00122 µM, OCI-P5x cells, without rucaparib) it was 91.4% (active); in experiment [13] (at 0.00488 µM, OCI-C5x cells, with rucaparib 10 µM, 100% = cells with rucaparib alone) it was 103% (inactive); in experiment [13] (at 0.00488 µM, OCI-C5x cells, without rucaparib), 93.8% (active); in experiment [13] (at 0.00488 µM, OCI-P5x cells, with rucaparib 20 µM, 100% = cells with rucaparib alone), 101% (inactive); in experiment [13] (at 0.00488 µM, OCI-P5x cells, without rucaparib), 97.9% (active). Also, the viability in [13] (at 0.0195 µM, OCI-C5x cells, with rucaparib 10 µM, 100% = cells with rucaparib alone) is 107% (inactive); in experiment [13] (at 0.0195 µM, OCI-C5x cells, without rucaparib), 97.1% (active); in experiment [13] (at 0.0195 µM, OCI-P5x cells, with rucaparib 20 µM, 100% = cells with rucaparib alone), 89.8% (active); in experiment [13] (at 0.0195 µM, OCI-P5x cells, without rucaparib), 99.8% (active); in [13] (at 0.0781 µM, OCI-C5x cells, with rucaparib 10 µM, 100% = cells with rucaparib alone) it was 99.2% (active); in experiment [13] (at 0.0781 µM, OCI-C5x cells, without rucaparib) it was 92.3% (active). The viability in experiment [13] (at 0.0781 µM, OCI-P5x cells, with rucaparib 20 µM, 100% = cells with rucaparib alone) is 97% (active); in [13] (at 0.0781 µM, OCI-P5x cells, without rucaparib) it was 99.7% (active); in experiment [13] (at 0.313 µM, OCI-C5x cells, with rucaparib 10 µM, 100% = cells with rucaparib alone) it was 110% (inactive); in experiment [13] (at 0.313 µM, OCI-C5x cells, without rucaparib), 95.3% (active); in [13] (at 0.313 µM, OCI-P5x cells, with rucaparib 20 µM, 100% = cells with rucaparib alone) it was 97.5% (active); in experiment [13] (at 0.313 µM, OCI-P5x cells, without rucaparib), 102% (inactive). Moreover, the viability is 98.2% (active) in experiment [13] (at 1.25 µM, OCI-C5x cells, with rucaparib 10 µM, 100% = cells with rucaparib alone); 100% (inactive) in experiment [13] (at 1.25 µM, OCI-C5x cells, without rucaparib); 100% (inactive) in [13] (at 1.25 µM, OCI-P5x cells, with rucaparib 20 µM, 100% = cells with rucaparib alone); 106% (inactive) in [13] (at 1.25 µM, OCI-P5x cells, without rucaparib); 95.5% (active) in [13] (at 5 µM, OCI-C5x cells, with rucaparib 10 µM, 100% = cells with rucaparib alone); 100% (active) in experiment [13] (at 5 µM, OCI-C5x cells, without rucaparib). The viability in [13] (at 5 µM, OCI-P5x cells, with rucaparib 20 µM, 100% = cells with rucaparib alone) was 97.5% (active); in [13] (at 5 µM, OCI-P5x cells, without rucaparib), 101% (inactive). The remaining NAD in experiment [14] is 10 nM (inactive). Besides, the luciferase signal in [15] is 84 AU (inactive).

As to `NCCc1cnc[nH]1`, the figures for the inhibition in [3] and in experiment [1] were -28.4% and 11.6% (inactive), respectively. The same molecule returned a score in experiment [4] of 1.16. Further, the rescue above control in experiment [5] is -5.3. Further, the cytochrome c release ratio in experiment [6] stood at 0.91. Also, the inhibition of aggregation in experiment [7] was found to be 51.2%. In experiment [8], the glutamate uptake change is -0.34%. In experiment [9], this molecule yielded an aggregation suppression score of 1.08. Moreover, the parasite load remaining in experiment [16] was 99.6% (inactive) and 68.2% (inactive). For the same molecule, the viability in [16] was 74.2% and 99%. For the same molecule, in experiment [2], the red/green cell ratio (normalised) was 1.19 (inactive). Also, the results for the normalised cell number in experiment [2] (setting [19]) and in experiment [2] (setting [20]) were 0.99 and 1.18, respectively. The result in [11] was inactive. The z-score in experiment [12] (setting [21]) is 1.03 (inactive) and -0.124 (inactive) and -0.135 (inactive); in experiment [12] (setting [22]) it was -0.434 and -0.222 and -0.159; in experiment [17] it was 0.205 (inactive) and 0.305 (inactive) and 0.49 (inactive). The remaining NAD in [14] was 10 nM (inactive). Further, the luciferase signal in experiment [15] is 68 AU (inactive).

For the molecule `COc1cc(-c2coc3cc(OCc4ccccc4)c(OC)c(O)c3c2=O)cc(O)c1OC`, the inhibition in experiment [1] is 9.07% (inactive). Besides, the red/green cell ratio (normalised) in experiment [2] is 0.97 (inactive). Besides, the normalised cell number in experiment [2] (setting [19]) came to 1.1; in experiment [2] (setting [20]), 1.07.

`CC(C)CCCC(C)[C@H]1CCC2C3CC=C4CC(=O)CC[C@]4(C)C3CC[C@@]21C` (some centres undefined): in experiment [1], the inhibition was 11.7% (inactive). Moreover, the red/green cell ratio (normalised) in experiment [2] was 0.87 (inactive). In addition, the normalised cell number in [2] (setting [19]) was found to be 1.01; in experiment [2] (setting [20]) it was 0.88.

Take `O=c1cc(-c2ccccc2)oc2cc(O)c(O)c(O)c12`: in [16], the parasite load remaining is 140% (inactive). Moreover, in experiment [16], the viability was 91.4%. Moreover, in [1], the inhibition is 4.11% (inactive). For the same molecule, the red/green cell ratio (normalised) in experiment [2] is 0.84 (inactive). The figures for the normalised cell number in experiment [2] (setting [19]) and in [2] (setting [20]) were 1.08 and 0.91, respectively. Besides, the fold change in [18] (stronger effect = lower value, cell number ratio, induced over uninduced) is 1.03 (inactive) and 0.801 (inactive) and 0.986 (inactive); in [18] (measured here: relative caspase fold change +Dox/-Dox), 1.01 and 1.16 and 0.831. The cell count was 5800 and 6380 and 7810 in experiment [18] (measured here: total cells with miR-34 induction, stronger effect = lower value); 5640 and 7960 and 7920 in [18] (measured here: total cells without miR-34 induction). Moreover, the z-score in experiment [12] (setting [21]) was -0.448 (inactive); in experiment [12] (setting [22]) it was -1.5; in experiment [17], -0.805 (inactive). In addition, in experiment [15], the luciferase signal was 60 AU (inactive).
